Experimental data published in the supplement of paper PMC11732987, “Enantioselective OTUD7B fragment discovery through chemoproteomics screening and high-throughput optimisation” (Communications Chemistry, 2025).

Tests used:
Test in all cases: log2 ratio of Biotin-Ahx-Ub-VS probe labelling (fragment/DMSO); higher = less target engagement (more negative = stronger competition), active = hit call of the paper (q ≤ 0.05, log2 ratio ≤ -1)
Details in all cases: compound concentration: 200 uM; treatment time: 3 h
OTUD6B = target: T1, OTUD6B (UniProt Q8N6M0)
T1 sequence (whole entry): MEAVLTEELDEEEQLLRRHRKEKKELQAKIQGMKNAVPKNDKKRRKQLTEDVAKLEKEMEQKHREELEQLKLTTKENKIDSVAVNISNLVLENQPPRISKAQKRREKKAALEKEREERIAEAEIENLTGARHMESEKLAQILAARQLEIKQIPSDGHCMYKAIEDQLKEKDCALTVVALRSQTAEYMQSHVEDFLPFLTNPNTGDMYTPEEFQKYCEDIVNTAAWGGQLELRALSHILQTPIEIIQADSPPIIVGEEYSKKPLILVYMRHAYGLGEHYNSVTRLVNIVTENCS
Procedure, shortened: (§1)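 Global-median-normalised Spectronaut label-free quantities were compared by unpaired t-test, and values are average log2 ratios of fragment over vehicle. Only proteins with ≥2 unique peptides were used. HEK293T lysate (495 µg per sample) was treated in triplicate with fragment at 200 µM or vehicle for 3 h and then with Biotin-Ahx-Ub-VS at 0.5 µM final for 1 h. Labelled DUBs were then NeutrAvidin-enriched, digested with LysC and trypsin, and run by diaPASEF LC-MS/MS.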

OTUD7B = target: T2, OTUD7B (UniProt Q6GQQ9)
T2 sequence (whole entry): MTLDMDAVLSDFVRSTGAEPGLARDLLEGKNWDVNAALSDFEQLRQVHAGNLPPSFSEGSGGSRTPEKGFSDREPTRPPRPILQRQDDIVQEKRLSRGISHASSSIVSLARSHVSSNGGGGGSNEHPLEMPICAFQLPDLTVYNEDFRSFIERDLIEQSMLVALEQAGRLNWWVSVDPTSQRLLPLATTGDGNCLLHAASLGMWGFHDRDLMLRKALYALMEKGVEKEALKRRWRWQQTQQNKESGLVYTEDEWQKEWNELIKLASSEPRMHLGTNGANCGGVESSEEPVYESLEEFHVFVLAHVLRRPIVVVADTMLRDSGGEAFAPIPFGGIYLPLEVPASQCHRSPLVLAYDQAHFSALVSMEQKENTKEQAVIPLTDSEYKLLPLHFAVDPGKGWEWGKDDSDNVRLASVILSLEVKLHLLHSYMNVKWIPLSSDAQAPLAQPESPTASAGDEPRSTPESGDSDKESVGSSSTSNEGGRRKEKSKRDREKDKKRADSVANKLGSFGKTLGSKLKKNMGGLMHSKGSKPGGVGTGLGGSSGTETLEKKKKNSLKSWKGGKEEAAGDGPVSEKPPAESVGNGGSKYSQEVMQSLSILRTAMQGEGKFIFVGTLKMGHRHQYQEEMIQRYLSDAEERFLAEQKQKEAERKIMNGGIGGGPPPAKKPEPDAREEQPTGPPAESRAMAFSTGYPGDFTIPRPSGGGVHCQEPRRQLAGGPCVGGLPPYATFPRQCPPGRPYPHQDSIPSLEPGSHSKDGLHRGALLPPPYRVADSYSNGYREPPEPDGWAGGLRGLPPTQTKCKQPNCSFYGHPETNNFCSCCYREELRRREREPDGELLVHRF
Procedure, shortened: as §1

PRPF8 = PRPF8 (UniProt Q6P2Q9)
Procedure, shortened: as §1

PSMD7 = target: T3, PSMD7 (UniProt P51665)
T3 sequence (whole entry): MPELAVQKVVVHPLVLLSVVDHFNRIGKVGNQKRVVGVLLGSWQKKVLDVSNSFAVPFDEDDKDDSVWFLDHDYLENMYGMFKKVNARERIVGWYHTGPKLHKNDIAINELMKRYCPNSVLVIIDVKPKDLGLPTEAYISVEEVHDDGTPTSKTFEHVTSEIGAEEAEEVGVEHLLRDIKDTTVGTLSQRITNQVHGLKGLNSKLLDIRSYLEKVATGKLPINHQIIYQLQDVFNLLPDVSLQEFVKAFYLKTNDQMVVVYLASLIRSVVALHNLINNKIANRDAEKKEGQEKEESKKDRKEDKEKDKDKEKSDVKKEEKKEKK
Procedure, shortened: as §1

UCHL1 = UCHL1 (UniProt P09936)
Sequence of UCHL1 (P09936 whole entry, looked up): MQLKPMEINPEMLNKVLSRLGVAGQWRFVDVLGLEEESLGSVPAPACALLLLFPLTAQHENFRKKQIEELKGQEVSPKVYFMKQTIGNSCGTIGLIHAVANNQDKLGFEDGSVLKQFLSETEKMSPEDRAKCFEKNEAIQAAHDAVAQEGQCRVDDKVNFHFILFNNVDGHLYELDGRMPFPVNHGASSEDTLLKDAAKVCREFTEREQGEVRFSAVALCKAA
Procedure, shortened: as §1

UCHL3 = target: T4, UCHL3 (UniProt P15374)
T4 sequence (whole entry): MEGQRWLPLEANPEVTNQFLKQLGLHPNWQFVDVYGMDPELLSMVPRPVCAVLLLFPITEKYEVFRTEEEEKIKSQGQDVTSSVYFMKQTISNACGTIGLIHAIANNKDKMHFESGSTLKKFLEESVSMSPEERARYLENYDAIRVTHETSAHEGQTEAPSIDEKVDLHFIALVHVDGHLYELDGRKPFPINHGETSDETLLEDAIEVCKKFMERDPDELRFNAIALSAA
Procedure, shortened: as §1

UCHL5 = target: T5, UCHL5 (UniProt Q9Y5K5)
T5 sequence (whole entry): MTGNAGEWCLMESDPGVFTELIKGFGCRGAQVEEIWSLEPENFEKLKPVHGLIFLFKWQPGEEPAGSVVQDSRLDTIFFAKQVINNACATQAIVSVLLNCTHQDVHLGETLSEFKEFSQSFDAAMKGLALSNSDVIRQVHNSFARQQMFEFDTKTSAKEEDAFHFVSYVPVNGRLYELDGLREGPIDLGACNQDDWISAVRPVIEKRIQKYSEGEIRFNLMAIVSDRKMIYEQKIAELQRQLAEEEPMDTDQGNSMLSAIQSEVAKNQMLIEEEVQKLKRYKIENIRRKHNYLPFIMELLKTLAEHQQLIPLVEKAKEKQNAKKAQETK
Procedure, shortened: as §1

USP10 = USP10 (UniProt Q14694)
Sequence of USP10 (Q14694 whole entry): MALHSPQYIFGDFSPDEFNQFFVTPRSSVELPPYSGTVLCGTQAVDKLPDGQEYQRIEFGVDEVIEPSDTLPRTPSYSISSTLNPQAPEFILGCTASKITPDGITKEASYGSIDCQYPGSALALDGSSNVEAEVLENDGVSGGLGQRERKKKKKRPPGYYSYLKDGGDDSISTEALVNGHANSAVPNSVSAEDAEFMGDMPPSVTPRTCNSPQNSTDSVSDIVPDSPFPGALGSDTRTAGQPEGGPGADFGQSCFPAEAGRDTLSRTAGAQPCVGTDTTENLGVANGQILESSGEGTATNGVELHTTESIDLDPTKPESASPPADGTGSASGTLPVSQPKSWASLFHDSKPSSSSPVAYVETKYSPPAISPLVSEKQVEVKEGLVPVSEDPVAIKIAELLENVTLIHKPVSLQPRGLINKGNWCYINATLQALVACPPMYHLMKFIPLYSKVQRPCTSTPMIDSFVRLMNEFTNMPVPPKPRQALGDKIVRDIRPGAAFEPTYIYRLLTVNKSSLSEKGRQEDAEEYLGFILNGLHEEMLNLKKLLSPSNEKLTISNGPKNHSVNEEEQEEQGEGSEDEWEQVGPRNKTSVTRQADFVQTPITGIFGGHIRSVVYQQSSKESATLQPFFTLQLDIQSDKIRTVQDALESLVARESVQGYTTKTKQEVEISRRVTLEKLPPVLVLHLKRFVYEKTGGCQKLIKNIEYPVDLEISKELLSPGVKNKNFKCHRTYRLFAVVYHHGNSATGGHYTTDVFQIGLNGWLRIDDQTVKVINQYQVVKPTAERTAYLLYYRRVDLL
Procedure, shortened: as §1

USP15 = target: T6, USP15 (UniProt Q9Y4E8)
T6 sequence (whole entry): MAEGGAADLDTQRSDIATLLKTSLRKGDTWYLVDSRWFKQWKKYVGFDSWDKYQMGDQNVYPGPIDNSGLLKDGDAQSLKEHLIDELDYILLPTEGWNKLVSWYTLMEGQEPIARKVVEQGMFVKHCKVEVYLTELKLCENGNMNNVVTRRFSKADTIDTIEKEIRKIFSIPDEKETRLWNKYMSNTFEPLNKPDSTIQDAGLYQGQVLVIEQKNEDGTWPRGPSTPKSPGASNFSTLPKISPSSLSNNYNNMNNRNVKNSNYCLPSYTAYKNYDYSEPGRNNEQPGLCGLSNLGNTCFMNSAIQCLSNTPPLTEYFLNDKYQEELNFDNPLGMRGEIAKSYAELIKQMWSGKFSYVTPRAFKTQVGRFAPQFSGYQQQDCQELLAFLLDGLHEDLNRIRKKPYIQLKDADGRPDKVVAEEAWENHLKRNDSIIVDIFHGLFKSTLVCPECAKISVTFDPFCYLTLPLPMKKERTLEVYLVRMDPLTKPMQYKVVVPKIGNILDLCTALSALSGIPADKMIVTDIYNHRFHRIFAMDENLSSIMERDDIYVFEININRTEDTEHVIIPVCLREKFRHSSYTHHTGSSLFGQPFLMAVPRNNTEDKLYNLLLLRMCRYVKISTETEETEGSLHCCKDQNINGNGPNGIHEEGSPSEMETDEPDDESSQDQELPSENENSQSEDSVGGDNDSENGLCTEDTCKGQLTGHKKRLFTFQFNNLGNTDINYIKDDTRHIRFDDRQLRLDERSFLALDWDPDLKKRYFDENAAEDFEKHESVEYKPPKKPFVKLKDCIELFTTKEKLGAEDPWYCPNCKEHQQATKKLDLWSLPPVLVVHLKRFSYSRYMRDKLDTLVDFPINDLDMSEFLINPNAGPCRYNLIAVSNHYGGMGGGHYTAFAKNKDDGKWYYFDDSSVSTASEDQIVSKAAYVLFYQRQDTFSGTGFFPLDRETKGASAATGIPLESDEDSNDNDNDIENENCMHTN
Procedure, shortened: as §1

USP16 = USP16 (UniProt Q9Y5T5)
Sequence of USP16 (Q9Y5T5 whole entry, looked up): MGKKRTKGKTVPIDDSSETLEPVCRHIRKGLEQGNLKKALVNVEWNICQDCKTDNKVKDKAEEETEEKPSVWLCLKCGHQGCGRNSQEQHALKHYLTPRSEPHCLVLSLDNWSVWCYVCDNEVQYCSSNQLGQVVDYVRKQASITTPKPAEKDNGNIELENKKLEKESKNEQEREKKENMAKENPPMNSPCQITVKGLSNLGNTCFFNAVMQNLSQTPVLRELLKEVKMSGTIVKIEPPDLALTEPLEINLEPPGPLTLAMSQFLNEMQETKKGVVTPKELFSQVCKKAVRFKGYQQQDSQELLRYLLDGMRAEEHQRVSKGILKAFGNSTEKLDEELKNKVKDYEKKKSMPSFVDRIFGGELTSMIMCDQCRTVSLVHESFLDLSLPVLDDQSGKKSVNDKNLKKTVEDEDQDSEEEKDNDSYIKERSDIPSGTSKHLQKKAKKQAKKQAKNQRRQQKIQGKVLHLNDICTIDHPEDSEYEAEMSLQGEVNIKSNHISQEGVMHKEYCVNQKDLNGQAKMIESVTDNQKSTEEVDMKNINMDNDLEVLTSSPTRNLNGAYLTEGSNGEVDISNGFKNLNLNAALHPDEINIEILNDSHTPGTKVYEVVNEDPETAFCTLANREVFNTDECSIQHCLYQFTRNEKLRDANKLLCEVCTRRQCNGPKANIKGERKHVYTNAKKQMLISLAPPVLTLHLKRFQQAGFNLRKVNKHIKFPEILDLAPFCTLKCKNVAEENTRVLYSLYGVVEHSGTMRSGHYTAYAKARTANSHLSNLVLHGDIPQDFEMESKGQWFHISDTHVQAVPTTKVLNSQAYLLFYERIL
Procedure, shortened: as §1

Measured: log2 ratio of Biotin-Ahx-Ub-VS probe labelling

CN1C(=O)c2ccc(NC(=O)CCl)cc2C1=O
active: OTUD7B -1.76 | UCHL1 -1.24
inactive: OTUD6B -0.407 | PRPF8 0.154 | PSMD7 -0.0627 | UCHL3 0.282 | UCHL5 -0.2 | USP10 -0.0313 | USP15 -0.389 | USP16 -0.455
